RE007 growth inh – less growth of the S. pombe RE007 Vpr strain | S. pombe RE007 Vpr strain, BacTiter-Glo ATP luminescence, 24 h | Potency, µM (titrated, usually from 92.2 µM), actives largely listed as inhibitors | 0.21% of 360,000 active; active = well fitted falling curve with a large enough effect; inconclusive = small, poorly fitted or top-dose-only effect; inactive = no such curve, though single readings can be large or run the other way; note: nearly all actives have a fitted effect of over 50% in size
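Fission yeast strain RE007, carrying one chromosomally integrated HIV-1 vpr copy, was seeded at OD 0.01 in PMG+AL medium with 23 nL pinned compound. After 24 h at 30 °C and 99% humidity, viability was read by BacTiter-Glo luminescence.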
TbPYK inhibitor – blocks Trypanosoma brucei pyruvate kinase; Potency, µM (series often up to 76.8 µM), actives largely listed as inhibitors; 0.12% of 410,000 active; TbPYK enzyme, Kinase-Glo Plus ATP luminescence, 45 min; note: nearly all actives have a fitted effect of over 50% in size
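Screened from lowest to highest concentration, compounds were pinned into TbPYK/substrate mixtures, and ADP (130 uM final) was added. Plates sat at room temperature for 45 min prior to Kinase-Glo Plus detection by luminescence.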
LmPK inhibitor – blocks Leishmania mexicana pyruvate kinase activity; Potency, µM (series often up to 57.5 µM), most hits filed as inhibitors; 0.37% of 290,000 active; AID 1721; purified LmPK, Kinase-Glo ATP luminescence, 1 h; Q27686
Target sequence (Q27686 whole entry, looked up): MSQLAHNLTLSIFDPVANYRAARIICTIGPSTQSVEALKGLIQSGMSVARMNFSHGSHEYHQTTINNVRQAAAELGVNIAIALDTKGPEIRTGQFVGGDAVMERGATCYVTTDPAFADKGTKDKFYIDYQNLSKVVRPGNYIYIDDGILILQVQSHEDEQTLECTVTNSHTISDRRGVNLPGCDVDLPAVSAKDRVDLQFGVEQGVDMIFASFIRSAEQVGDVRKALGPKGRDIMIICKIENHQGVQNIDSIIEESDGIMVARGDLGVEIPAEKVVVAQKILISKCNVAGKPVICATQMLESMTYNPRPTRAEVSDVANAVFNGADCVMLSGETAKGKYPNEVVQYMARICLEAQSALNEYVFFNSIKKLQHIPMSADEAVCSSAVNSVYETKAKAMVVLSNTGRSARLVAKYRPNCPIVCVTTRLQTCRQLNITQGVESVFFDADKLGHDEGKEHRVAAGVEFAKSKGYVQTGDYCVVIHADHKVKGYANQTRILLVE
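Screened at intermediate enzyme activity to detect both inhibitors and activators: LmPK at 0.1 nM, with a 0.5 nM enzyme column as activation reference. PEP 0.5 mM, ADP 0.1 mM; ATP detected by luminescence after 1 h.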
FBPA Giardia inh – blocks Giardia fructose-bisphosphate aldolase activity; purified Giardia FBPA; A8B2U2; AID 2451; Potency, µM (series often up to 59.6 µM), most hits filed as inhibitors; 0.71% of 290,000 active; note: nearly all actives have a fitted effect of over 55% in size
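40 nM FBPA preincubated 10 min at RT with compound (up to 57.5 uM final), then substrate plus GAPDH/TPI/NAD/arsenate coupling and diaphorase/resazurin added. Fluorescence read after 20 min at RT, 525/598 nm.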
Sm TGR inh – blocks Schistosoma mansoni thioredoxin glutathione reductase | purified TGR, DTNB reduction, TNB absorbance 405 nm | AID 485364 | Q962Y6 | 3% of 360,000 active | Potency, µM (series often up to 114 µM), hits mostly inhibitors; note: nearly all actives have a fitted effect of over 60% in size
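Kinetic colorimetric format: TGR-catalysed, NADPH-driven DTNB reduction monitored via TNB absorbance. Enzyme dispensed at 20 nM; compound exposure 15 min at room temperature before reaction start.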
Large screens that a line does not name were inactive. Most compounds without a hit are left out; they make up all but 3.3% or so of the library. Unless noted, calls come from the whole dose curve; as a rule, active = well fitted curve in the direction sought with a large enough effect; inconclusive = small, poorly fitted or top-dose-only effect, or another doubt; inactive = no such curve, though single readings can be large; an effect the other way counts as inactive or inconclusive.

Cc1ccc(C(=O)/C=C/Nc2ccccc2C(N)=O)o1	Sm TGR inh inconclusive
Cc1cc2c(cc1C)CN(c1ccccc1)C2	LmPK inhibitor 16µM, Sm TGR inh inconclusive
O=C(Nc1ccccn1)c1onc2c1CCCC2	RE007 growth inh 10µM, TbPYK inhibitor inconclusive, LmPK inhibitor 11µM
O=C1CSC(=S)N1/N=C/C=C/c1ccccc1	Sm TGR inh 16µM
COc1ccc(CNC(=O)C2COc3ccccc3O2)cc1 (stereo unspecified)	none
COCCCNC(=O)c1ccc(CS(=O)(=O)c2ccccc2OC)o1	none
CC(=O)OCCNc1cc(N2CCN(C)CC2)c2noc3c2c1C(=O)c1ccccc1-3	TbPYK inhibitor inconclusive, FBPA Giardia inh inconclusive
COc1cccc(CC2(CO)CCCN(Cc3ccccc3-c3ccco3)C2)c1 (stereo unspecified)	Sm TGR inh 50.1µM
NS(=O)(=O)c1ccc(N/N=C/c2ccc(O)cc2O)c([N+](=O)[O-])c1	none
COc1ccc(CNC(=O)c2ccc(Cn3cc(Cl)cn3)o2)cc1	Sm TGR inh 14µM
Cc1cc(C)nc(NS(=O)(=O)c2ccc(NC(=S)NC(=O)c3cccnc3)cc2)n1	FBPA Giardia inh inconclusive, Sm TGR inh inconclusive
CCN(CC)C(=O)COC(=O)c1cc(-c2ccco2)nc2ccccc12	Sm TGR inh 1.8µM
C=CCC(O)(CCN1CCCCC1)c1ccccc1 (stereo unspecified)	Sm TGR inh 25µM
O=C(N/N=C/c1ccc2c(c1)OCO2)c1cc(-c2ccco2)nc2ccccc12	none (no result: LmPK inhibitor, FBPA Giardia inh)
Cc1cccc(C)c1N1C(=O)CC(N(O)c2ccccc2)C1=O (stereo unspecified)	Sm TGR inh 14.1µM
Cn1c(CNC(=O)c2ccco2)nnc1SCC(=O)c1ccc(F)cc1	Sm TGR inh 10µM (no result: FBPA Giardia inh)
COc1cc2c(cc1OC)C(c1cc(Br)ccc1F)N(C(=O)CCl)CC2 (stereo unspecified)	Sm TGR inh 0.79µM (no result: RE007 growth inh)
COc1ccccc1NC(=O)CCCC(=O)OCC(=O)c1ccc(F)cc1	none (no result: FBPA Giardia inh)
Cc1ccc2nc(N(CCN3CCOCC3)C(=O)CCS(=O)(=O)c3ccccc3)sc2c1	none (no result: LmPK inhibitor, FBPA Giardia inh)
CSc1nc(O)c(C(c2ccccc2Cl)c2c(O)nc(SC)[nH]c2=O)c(=O)[nH]1	none (no result: LmPK inhibitor, FBPA Giardia inh, Sm TGR inh)
CC(=O)Nc1ccc(NC(=O)c2ccc(-n3c(C)ccc3C)cc2)cc1	none
CCOC(=O)C(=O)/C(C#N)=C/Nc1ccc(Cl)cc1	Sm TGR inh inconclusive
CCCc1cc(C(=O)N2CCCC(N3CCN(c4ccc(F)cc4)CC3)C2)no1 (stereo unspecified)	none (no result: FBPA Giardia inh)
Cc1c(Cl)cccc1NC(=O)Cn1c(CCC(=O)O)ccc1-c1ccc(Cl)cc1	none
CC(C)CN1C(=O)CC(Sc2ccccc2C(=O)O)C1=O (stereo unspecified)	Sm TGR inh inconclusive
CN(C)CCCNC(=S)N(CCN(C)C)Cc1cc2cc3c(cc2[nH]c1=O)OCCO3	Sm TGR inh 45µM
O=C(CS(=O)(=O)c1cccc(Cl)c1)Nc1ccccc1Cl	none
CCOC(=O)C1CCN(C(c2cccnc2)c2c(NC(=O)c3ccco3)sc(C)c2C)CC1 (stereo unspecified)	Sm TGR inh 7.94µM
COc1cccc(CNC(=O)Cc2ccc(-n3c(=O)[nH]c4ccccc4c3=O)cc2)c1	none
O=[N+]([O-])/C(C(Cl)=C(Cl)Cl)=C(\Nc1ccc(F)cc1)n1cncn1	FBPA Giardia inh inconclusive, Sm TGR inh 8.9µM (no result: RE007 growth inh, TbPYK inhibitor)
CC(=O)C(=Nc1ccccc1Cl)NNc1ccc(Cl)cc1	Sm TGR inh 40µM
O=C(CC1C(=O)NCCN1Cc1ccoc1)NCc1cccc(OC(F)(F)F)c1 (stereo unspecified)	Sm TGR inh 25µM
CCOC(=O)c1c(NC(=O)CSc2ncn[nH]2)sc(C(C)=O)c1C	Sm TGR inh inconclusive (no result: FBPA Giardia inh)
Cc1ccc(NCc2ccncc2)c(Br)c1	FBPA Giardia inh inconclusive
O=C(CN1CCOCC1)NCCc1ccccc1	FBPA Giardia inh inconclusive
CCN(CC)CCn1c2c(c(SCC(=O)Nc3ccc(C(C)C)cc3)nc1=O)CCCC2	none (no result: LmPK inhibitor, FBPA Giardia inh)
CN1C(=O)C(Cl)(Cl)C(=O)c2ccccc21	TbPYK inhibitor 14µM, FBPA Giardia inh 5µM
CN(Cc1ccc2c(c1)OCCO2)C(=O)CN1C(=O)NC2(CCCCC2)C1=O	none (no result: FBPA Giardia inh)
CS(=O)(=O)c1ncc(Cl)c(C(=O)N2CCN(c3cccc(Cl)c3)CC2)n1	Sm TGR inh 3.55µM (no result: RE007 growth inh, LmPK inhibitor, FBPA Giardia inh)
Cc1c(NC(=O)c2ccc(NS(=O)(=O)c3ccc(F)c(F)c3)cc2)c(=O)n(-c2ccccc2)n1C	none (no result: LmPK inhibitor, FBPA Giardia inh, Sm TGR inh)
CCCCn1c(-c2sccc2C)n[nH]c1=S	TbPYK inhibitor inconclusive, LmPK inhibitor 32µM
CN(CCC1CCOCC1)C(=O)CC1C(=O)NCCN1Cc1ccccc1F (stereo unspecified)	Sm TGR inh 45µM
COc1cc(OC)c(NC(=O)c2sc3nc4n(c(=O)c3c2C)CCCC4)cc1Cl	Sm TGR inh 50µM (no result: RE007 growth inh, LmPK inhibitor, FBPA Giardia inh)
CC(OC(=O)c1ccc(-c2ccc([N+](=O)[O-])cc2)o1)C(=O)NC(N)=O (stereo unspecified)	Sm TGR inh 4.47µM
O=c1cc(-c2ccccc2O)oc2c(O)c(O)ccc12	FBPA Giardia inh 6.3µM (no result: RE007 growth inh, TbPYK inhibitor, LmPK inhibitor, Sm TGR inh)
Cc1ccc(CNC(=O)CCCn2c(=O)c3ccccc3n(CC(=O)Nc3ccc(C)cc3)c2=O)cc1	none (no result: RE007 growth inh, LmPK inhibitor, FBPA Giardia inh)
CN(C)c1ccc(N2C(=O)CC(Sc3ccccc3C(=O)O)C2=O)cc1 (stereo unspecified)	RE007 growth inh 6.31µM, Sm TGR inh 28.2µM
Nc1nc(-c2cccc(Br)c2)cs1	RE007 growth inh 14µM
CCOCCCNc1ncc2c(n1)CC(c1ccc(C)cc1)CC2=O (stereo unspecified)	none
COC(=O)c1nn(-c2ccc(-c3ccccc3)cc2)cc1O	LmPK inhibitor 16µM
CC[C@H](NC(C)C)[C@H](O)c1ccc(O)c(O)c1	FBPA Giardia inh 3.5µM (no result: RE007 growth inh, LmPK inhibitor, Sm TGR inh)
CCCN1C(=O)C(=O)N(CC(=O)N2c3ccccc3NC(=O)CC2C)C1=O (stereo unspecified)	none (no result: LmPK inhibitor, FBPA Giardia inh, Sm TGR inh)
CCCCNC(=O)c1ccc(-c2nc(CS(=O)(=O)c3ccc(C)cc3)c(C)o2)cc1	Sm TGR inh 40µM (no result: RE007 growth inh, LmPK inhibitor, FBPA Giardia inh)
Cc1occc1-c1nnc(SCC(=O)c2ccc(F)cc2)n1Cc1ccco1	Sm TGR inh 22µM
CCC(C)[C@@H](NC(=O)OC(C)(C)C)c1nnc(S(=O)(=O)Cc2cccc(C)c2)o1 (stereo partly specified)	Sm TGR inh 2µM
O=C(O)c1cc(-c2ccc(/C=C3\NC(=O)N(c4ccccc4)C3=O)o2)ccc1Cl	FBPA Giardia inh inconclusive, Sm TGR inh 50µM
Cc1cccc(NC(=O)CSc2nnc(-c3ccco3)c(-c3ccco3)n2)c1C	TbPYK inhibitor inconclusive, FBPA Giardia inh inconclusive, Sm TGR inh 3.5µM
O=C(O)c1ccc(-c2cccc([N+](=O)[O-])c2)o1	Sm TGR inh 35.5µM
O=C(COC(=O)COc1ccccc1F)NC1CC1	none (no result: LmPK inhibitor, FBPA Giardia inh, Sm TGR inh)
CC(=O)Oc1cccc(/C=C2\Sc3ccccc3C2=O)c1	LmPK inhibitor inconclusive
Cc1cccc(N2CCN(C(=O)C3CC(=O)N(c4ccc5c(c4)OCCO5)C3)CC2C)c1 (stereo unspecified)	Sm TGR inh 45µM (no result: LmPK inhibitor, FBPA Giardia inh)

High-throughput results as filed in PubChem.
